# In PubChem BioAssay (NCATS):
# Results filed as inconclusive are left out. The source made the active and inactive calls. Calls follow the shape of the dose curve; as a rule, active = well fitted curve in the direction sought with a large enough effect; inconclusive = small, poorly fitted or top-dose-only effect, or another doubt; inactive = no such curve, though single readings can be large; an effect the other way counts as inactive or inconclusive.
# What was measured:
# [1] = Primary qHTS for inhibitors of nuclear receptor binding SET domain protein 2 (NSD2) in an isogenic RCH-ACV NSD2 p.E1099K mutant (9B) (AID 1645876); also: potency is read from the fitted curve at half-maximal effect; nearly all actives have a fitted effect of over 70% in size
# [2] = Primary qHTS for inhibitors of nuclear receptor binding SET domain protein 2 (NSD2) in an RCH-ACV wild type WT cells (2C) (AID 1645877); also: potency is read from the fitted curve at half-maximal effect; nearly all actives have a fitted effect of over 70% in size
# [3] = biological target: Rap guanine nucleotide exchange factor 3 (Homo sapiens) (UniProt O95398); test: Confirmatory qHTS for antagonist of cAMP-regulated guanine nucleotide exchange factor 3 (EPAC1) (AID 1645880); also: potency is read from the fitted curve at half-maximal effect; nearly all actives have a fitted effect of over 55% in size
# Sequence of Rap guanine nucleotide exchange factor 3 (Homo sapiens) (O95398 whole entry, looked up): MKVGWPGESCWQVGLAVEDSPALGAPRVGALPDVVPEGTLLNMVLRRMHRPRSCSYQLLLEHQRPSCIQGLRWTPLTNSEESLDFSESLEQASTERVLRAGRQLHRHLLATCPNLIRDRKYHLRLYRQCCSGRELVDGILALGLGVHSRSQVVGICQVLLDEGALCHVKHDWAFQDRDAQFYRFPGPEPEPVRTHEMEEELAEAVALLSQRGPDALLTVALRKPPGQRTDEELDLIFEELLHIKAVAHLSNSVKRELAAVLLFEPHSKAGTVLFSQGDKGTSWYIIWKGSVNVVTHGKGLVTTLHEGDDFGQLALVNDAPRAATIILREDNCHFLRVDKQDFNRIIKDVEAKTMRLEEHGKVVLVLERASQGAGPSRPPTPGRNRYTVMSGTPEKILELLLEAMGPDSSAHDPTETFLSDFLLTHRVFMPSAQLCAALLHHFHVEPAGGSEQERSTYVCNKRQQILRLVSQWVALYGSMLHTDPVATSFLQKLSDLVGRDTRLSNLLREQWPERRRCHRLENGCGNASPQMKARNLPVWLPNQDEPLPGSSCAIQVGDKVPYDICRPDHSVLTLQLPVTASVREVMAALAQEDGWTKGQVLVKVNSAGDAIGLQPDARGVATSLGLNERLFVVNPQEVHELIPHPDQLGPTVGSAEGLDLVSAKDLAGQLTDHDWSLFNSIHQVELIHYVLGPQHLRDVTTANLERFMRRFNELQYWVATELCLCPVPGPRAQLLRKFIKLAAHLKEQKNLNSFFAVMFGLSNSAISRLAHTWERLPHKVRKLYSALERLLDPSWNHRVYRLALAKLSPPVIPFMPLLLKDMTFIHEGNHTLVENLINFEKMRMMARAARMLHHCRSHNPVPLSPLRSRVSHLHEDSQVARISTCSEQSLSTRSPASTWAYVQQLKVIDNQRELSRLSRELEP
# Outline: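 Released BODIPY-GDP fluoresces less than Rap1-bound BODIPY-GDP; the signal is followed at 480/540 nm at 5-min intervals over 30 min, after 5 min at room temperature. Reactions contain 100 nM EPAC1, 250 nM RAP1B-BODIPY-GDP and 50 uM GDP; results are normalized to ATA and DMSO.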
# [4] = biological target: Rap guanine nucleotide exchange factor 3 (Homo sapiens) (UniProt O95398); test: Confirmatory qHTS for agonist of cAMP-regulated guanine nucleotide exchange factor 3 (EPAC1) (AID 1645881);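 also: EPAC1 catalysed release of BODIPY-GDP from Rap1B seen as fluorescence loss; nearly all actives have a fitted effect of over 75% in size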
# [5] = biological target: Rap guanine nucleotide exchange factor 4 (Homo sapiens) (UniProt Q8WZA2); test: Confirmatory qHTS for agonist of cAMP-regulated guanine nucleotide exchange factor 4 (EPAC2) (AID 1645884);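 also: nucleotide exchange releases bodipy-GDP from Rap1 and this lowers its fluorescence; nearly all actives have a fitted effect of over 65% in size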
# Sequence of Rap guanine nucleotide exchange factor 4 (Homo sapiens) (Q8WZA2 whole entry, looked up): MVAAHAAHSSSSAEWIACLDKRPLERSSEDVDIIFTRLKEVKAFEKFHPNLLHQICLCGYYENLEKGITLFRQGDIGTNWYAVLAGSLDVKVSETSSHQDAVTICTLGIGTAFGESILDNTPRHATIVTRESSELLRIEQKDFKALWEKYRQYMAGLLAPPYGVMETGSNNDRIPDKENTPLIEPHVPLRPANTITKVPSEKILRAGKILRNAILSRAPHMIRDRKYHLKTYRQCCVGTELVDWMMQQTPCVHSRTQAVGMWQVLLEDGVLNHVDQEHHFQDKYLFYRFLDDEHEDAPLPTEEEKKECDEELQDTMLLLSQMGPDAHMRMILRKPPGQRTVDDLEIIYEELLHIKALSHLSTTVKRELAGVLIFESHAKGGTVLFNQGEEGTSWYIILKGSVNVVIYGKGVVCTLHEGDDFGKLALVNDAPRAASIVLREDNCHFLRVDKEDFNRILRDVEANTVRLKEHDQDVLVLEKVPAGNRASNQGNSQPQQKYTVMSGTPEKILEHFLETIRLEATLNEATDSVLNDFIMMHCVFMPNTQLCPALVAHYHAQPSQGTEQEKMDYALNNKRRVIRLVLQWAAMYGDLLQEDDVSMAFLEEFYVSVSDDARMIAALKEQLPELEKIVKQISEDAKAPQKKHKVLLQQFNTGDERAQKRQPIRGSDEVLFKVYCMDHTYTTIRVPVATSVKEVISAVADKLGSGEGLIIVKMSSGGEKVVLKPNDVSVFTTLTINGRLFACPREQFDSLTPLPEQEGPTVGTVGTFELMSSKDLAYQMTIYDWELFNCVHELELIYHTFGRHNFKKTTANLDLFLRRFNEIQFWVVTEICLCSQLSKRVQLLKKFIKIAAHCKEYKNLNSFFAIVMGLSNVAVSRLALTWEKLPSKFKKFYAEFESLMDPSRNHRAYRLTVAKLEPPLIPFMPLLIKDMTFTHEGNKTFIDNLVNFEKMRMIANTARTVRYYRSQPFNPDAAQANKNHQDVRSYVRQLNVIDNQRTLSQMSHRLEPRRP
# [6] = biological target: Rap guanine nucleotide exchange factor 4 (Homo sapiens) (UniProt Q8WZA2); test: Confirmatory qHTS for antagonist of cAMP-regulated guanine nucleotide exchange factor 4 (EPAC2) (AID 1645885); also: nearly all actives have a fitted effect of over 25% in size
compound,measurement,setting,value
C=CCNC1=C2C[C@@H](C)C[C@H](OC)[C@H](O)[C@@H](C)/C=C(\C)[C@H](OC(N)=O)[C@@H](OC)/C=C\C=C(/C)C(=O)NC(=CC1=O)C2=O,Potency,[1],3.32 µM (active)
same,Potency,[2],2.63 µM (active)
C=C1C(=O)OC2C(OC(=O)C=C(C)C)C(C)=C3C(=O)C=C(C)C3C(O)C12 (stereo unspecified),Potency,[1],10.1 µM (active)
same,Potency,[2],3.19 µM (active)
C/C1=C\CCC2=CC(OC2=O)C(C)(C)/C=C/C1=O (stereo unspecified),Potency,[1],6.49 µM (active)
same,Potency,[2],2.9 µM (active)
CN(C)CC1CCn2c(c(C3=C(c4cn(C)c5ccccc45)C(=O)NC3=O)c3ccccc32)C1 (stereo unspecified),Potency,[1],7.28 µM (active)
same,Potency,[2],5.15 µM (active)
C=C1C(=O)O[C@@H]2[C@H]3C(C)=CC(=O)C3=C(C)[C@@H](OC(=O)/C(C)=C\C)[C@H](O)[C@@H]12,Potency,[2],3.58 µM (active)
C=CC(=O)Nc1ccc(CN2C(=O)N(c3cc(OC)cc(OC)c3)Cc3cnc(Nc4ccc(N5CCN(C)CC5)cc4)nc32)cc1,Potency,[1],1.46 µM (active)
same,Potency,[2],0.817 µM (active)
C=C1CC2OC(=O)C(=C)C2C(OC(=O)/C(C)=C\C)CC2(C)OC1=CC2=O (stereo unspecified),Potency,[1],2.01 µM (active)
same,Potency,[2],1.01 µM (active)
C=C1CC[C@@H](O)[C@]2(C)C[C@H]3OC(=O)C(=C)[C@H]3CC12 (stereo partly specified),Potency,[1],16.3 µM (active)
same,Potency,[2],12.9 µM (active)
CCC(C)CC(=O)OC1C(=O)C(CO)=CC(O)C1C(C)C (stereo unspecified),Potency,[1],2.58 µM (active)
same,Potency,[2],2.9 µM (active)
C[C@]12CC[C@@H]3c4ccc(OS(=O)(=O)O)cc4CC[C@H]3[C@@H]1CCC2=O,Potency,[3],8.49 µM (active)
same,outcome,[4],inactive
same,outcome,[5],inactive
same,Potency,[6],inactive
